# Compounds with a hit are over-represented: about 12% of the library has one in this group of screens.
# HCV inhibitor – qHTS Assay for Inhibitors of Hepatitis C Virus (HCV); hit rate 3.4% among 340,000; Potency, µM (top dose mostly 41.8 µM), inactives show at the top dose activity change, negative = inhibition, usual class: inhibitors; Huh7.5.1 HCVcc-Cre infection, luciferase reporter, 44 h; further: on the % scale 0 is the no-effect control and ±100 the full control effect
#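 A cell-based infection assay in which seeded cells (1,000 per well) receive test compound after 4 h, are inoculated with HCVcc-Cre at approximately 0.5 moi, and are incubated 44 h before luminescence detection.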
# NS1 function inh – qHTS Assay for Inhibitors of Influenza NS1 Protein Function; hit rate 0.4% among 270,000; AID 2326, 2010; Potency, µM (doses to about 46.1 µM), for inactives: at the top dose activity, positive = more growth; calls by dose curve; further: actives are rising curves; nearly all actives have a fitted effect of over 50% in size
#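 OD600 was taken as the measure of yeast growth restored by compound in an NS1-expressing S. cerevisiae strain. Cells had been washed out of glucose medium and diluted 1:100 into galactose -URA medium, pH 6.0.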
# Pf growth 96h – Primary qHTS for delayed death inhibitors of the malarial parasite plastid, 96 hour incubation; Potency, µM (doses to about 28.7 µM), without a hit: top-dose activity change, negative = inhibition, actives largely listed as inhibitors; hit rate 6.9% among 320,000; P. falciparum luciferase reporter growth, 96 h; further: on the % scale 0 is the no-effect control and ±100 the full control effect
#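 Readout is luminescence from an integrated firefly luciferase in P. falciparum. Red cells, 2% hematocrit and 0.05% parasitemia final, were cultured with compound through two parasite generations (96 hours) at 37 C, 5% CO2.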
# AMA1-RON2 inh – qHTS for Inhibitors of AMA1-RON; Towards Development of Antimalarial Drug Lead: Primary Screen | Plasmodium falciparum AMA1 (3D7) - RON2 peptide interaction | AlphaScreen AMA1-biotinylated RON2 peptide binding | Potency, µM (series often up to 58.2 µM), for the others: top-dose activity change, negative = inhibition, hits mostly inhibitors | hit rate 0.2% among 360,000 | AID 720542, 2013;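 further: 0% = vehicle wells and -100% = peptide control; nearly all actives have a fitted effect of over 45% in size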
#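 AMA1 (3D7) with his tag at 25 nM final met compounds first, then biotinylated RON2 peptide at 25 nM; detection used donor plus acceptor beads, 10 µg/mL apiece, read by AlphaScreen after 30 min at room temperature.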
# Pf growth 48h – Primary qHTS for delayed death inhibitors of the malarial parasite plastid, 48 hour incubation | P. falciparum luciferase growth in erythrocytes, 48 h | Potency, µM (doses to about 28.7 µM), inactives show top-dose activity change, negative = inhibition, most hits filed as inhibitors | hit rate 5.9% among 310,000 | AID 504832, 2011; further: on the % scale 0 is the no-effect control and ±100 the full control effect
#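 Luminescence readout; reporter = integrated firefly luciferase in P. falciparum. RBC culture at 2% hematocrit, 0.1% parasitemia final, 37 C/5% CO2; decreased signal taken as growth inhibition.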
# SARS PLP yeast – qHTS of Yeast-based Assay for SARS-CoV PLP; hit rate 0.19% among 330,000; Potency, µM (doses to about 32.9 µM), for inactives: at the top dose activity, positive = growth rescue, actives largely listed as activators; S. cerevisiae expressing SARS-CoV PLpro, growth rescue; calls by dose curve; further: 0% is about no effect; nearly all actives have a fitted effect of over 55% in size
# * marks the source's active call; other numbers are inactive results; ? = inconclusive; nt = not tested or not shown. Unless noted, the call rests on the fitted dose curve; in most records, active means well fitted curve in the direction sought with a large enough effect; inconclusive means small, poorly fitted or top-dose-only effect, or another doubt; inactive means no such curve, though single readings can be large; an effect the other way counts as inactive or inconclusive. Potency means the concentration at half of the fitted maximal effect.
SMILES,HCV inhibitor,NS1 function inh,Pf growth 96h,AMA1-RON2 inh,Pf growth 48h,SARS PLP yeast
COc1ccc(/C=C2\SC(=O)N(CCCC(=O)Nc3cc(Cl)ccc3C(=O)O)C2=O)cc1,-6%,nt,nt,15%,nt,-7%
Cc1cccc(C)c1NC(=O)CSc1nc(-c2ccco2)cc(C(F)(F)F)n1,?,16%,-26%,11%,?,11%
Cc1ccc(NCc2nnc(SCC(N)=O)n2CC2CCCO2)c(C)c1 (stereo not drawn),2%,-17%,13µM*,-7%,-9%,18%
CCCCN(CC)C(=O)C1CCC(CNS(=O)(=O)c2cccc3nsnc23)CC1 (stereo not drawn),5%,5%,?,14%,-12%,3%
O=c1c2ccccc2ncn1Cc1ccco1,8%,-6%,43%,-7%,-4%,3%
Clc1ccc(C2Nc3cccc4cccc(c34)N2)cc1,5%,12%,2%,-2%,?,0%
COc1cccc(-c2nc(N3CCCCC3C)c3ccccc3n2)c1O (stereo not drawn),8.9µM*,8%,3%,-26%,?,-11%
CCC(C)NC(=O)c1ccc(N2CC3CC(C2)c2cccc(=O)n2C3)c(NC(=O)c2ccc(Br)o2)c1 (stereo not drawn),-11%,14%,9.3µM*,0%,?,-4%
O=C(CCCN1C(=O)NC2(CCCC2)C1=O)Nc1cccc(S(=O)(=O)N2CCOCC2)c1,9%,nt,1%,-14%,?,-12%
O=c1[nH]c(C2CCCN(S(=O)(=O)c3ccccc3)C2)nc2c1nnn2Cc1ccccc1 (stereo not drawn),4%,-4%,-40%,-5%,10µM*,0%
CCCN1/C(=C2/SC(=S)N(CC)C2=O)C=Cc2ccccc21,0%,8%,?,3.2µM*,nt,27%
On1onc2c3cc(-c4ccccc4)nc3ccc21,2.2µM*,-92%,nt,-26%,?,-12%
O=C(Nc1ccc2nc(-c3ccc4nc[nH]c4c3)[nH]c2c1)c1cccs1,-26%,-10%,?,?,2.6µM*,1%
CN(C)S(=O)(=O)c1ccc(/C(O)=C2/C(=O)C(=O)N(CCCN3CCOCC3)C2c2ccncc2)cc1 (stereo not drawn),10%,nt,nt,-19%,nt,nt
COC(=O)Cn1c(C)c(C#N)c2ccccc21,9%,26%,-8%,-2%,12%,12%
COc1ccc(C2NCCc3c2[nH]c2ccccc32)cc1COc1ccc(F)cc1 (stereo not drawn),10µM*,-30%,?,-6%,?,-4%
COC(=O)c1ccccc1SC1CC(=O)N(c2ccccc2)C1=O (stereo not drawn),-4%,-19%,12µM*,11%,-22%,-14%
COC(=O)c1cc(CN2CCN(c3ccccc3)CC2)ccc1O,2%,7%,?,-11%,15%,-2%
COc1ccccc1N(C)S(=O)(=O)c1ccc(C(=O)N2CCC2)cc1,-28%,nt,11%,-4%,1%,-2%
COc1ccc(C(=O)N2CCN(S(=O)(=O)c3ccc(Br)cc3)CC2)cc1,4%,nt,?,5%,?,2%
O=C(Cn1nc(C(F)(F)F)c2c1CCC2)NCc1ccc(Cl)cc1,-18%,1%,2%,8%,10%,18%
CCCCN(C(=O)c1cccc2c(=O)c(C)c(-c3ccccc3)oc12)c1ccccc1,?,-40%,4.1µM*,-2%,?,-39%
COc1cc(C(CCN2CCOCC2)c2c(OC)cc(OC)c3c2OC(=O)CC3c2ccc(N(C)C)cc2)cc(OC)c1OC (stereo not drawn),-10%,-27%,?,20µM*,?,1%
O=C(NCc1ccncc1)/C(=N/O)c1ccccc1,9%,0%,10µM*,15%,30%,3%
Brc1ccc2c(c1)C(c1ccc(N3CCOCC3)cc1)=NNC(c1cccs1)=N2,-3%,21%,?,-30%,?,-19%
